The source of these data is PubChem BioAssay (EPA / NIEHS).

Several values for one entry are separate records, joined by “and”; a condition that tells them apart may be missing. Equal entries are not always repeated. Activity calls are given as the source filed them. How the source made its calls: active means hit-call score of the fitted dose curve at least 0.9, where 1 is the maximum; inactive means score below 0.9.

This experiment can be described thus: CCTE_Shafer_MEA_acute_burst_number: CCTE's Neural Acute Assay for Single-Electrode Bursts, Shafer Lab (AID 2284013). On the procedure: CCTE_Shafer_MEA_acute assay is conducted using Axion Biosystems 48 well microelectrode array (MEA) plates and Maestro recording system. Each well of the MEA plate contains a grid of 16 microelectrodes embedded in the culture surface. Electrically active cells, such as neurons, can be cultured over the electrodes, and electrical activity in these cells can be recorded extracellularly. The spontaneous firing of neurons is captured from each electrode on a microsecond timescale providing both temporally and spatially precise data. […] The CCTE_Shafer_MEA_acute assay uses primary cultures of rat cortical neurons. As these cultures mature over time, neural networks develop functional activity and form cohesive networks in which electrical activity can be highly coordinated. Baseline 40-minute recordings are made on days post-plating 13 or 15, followed by a secondary 40-minute recording after chemical exposure.CCTE_Shafer_MEA_acute_burst_number is a component of the CCTE_Shafer_MEA_acute assay. It measures the total number of single-electrode bursts (temporally-clustered groups of action potential firing) during a recording in a microelectrode array (MEA) using Axion Biosystems Maestro 768 channel amplifier with the AxIS adaptive spike detector. The recordings before and after chemical treatment are used to calculate a percent change in the burst number in each well.Data from the assay component CCTE_Shafer_MEA_acute_burst_number was analyzed into 1 assay endpoint. This assay endpoint, CCTE_Shafer_MEA_acute_burst_number, was analyzed in the negative analysis fitting direction relative to DMSO as the negative control and baseline of activity. Using a type of functional reporter, gain or loss-of-signal activity can be used to understand electrical activity.
Spontaneous activity in the cortical cultures was recorded using an Axion Biosystems Maestro 768 channel amplifier and Axion Integrated Studios (AxIS) v1.8 (or later) software. The amplifier recorded from all channels simultaneously (gain = 1200 x; sampling rate = 12.5 kHz/channel): raw signals were filtered with a Butterworth band-pass filter (300-5000 Hz), which filters out slower local field potentials leaving only fast potentials, i.e., "spikes", arising from extracellular currents associated with action potentials (Pine 2006; Wheeler and Nam 2011). On-line spike detection of filtered signals was conducted with the AxIS adaptive spike detector, using a threshold of 8x the root mean squared (rms) noise on each channel. Any electrodes with rms noise levels greater than 5 uV were grounded (e.g., no data were recorded). Once grounded, an electrode was grounded for the duration of the experiment. All recordings were conducted at 37 C. Wells were deemed usable if on the day of the exposure >/= 10 electrodes were active (defined as >/= 5 spikes/min). On DIV 13 or 15, a minimum of three wells from one cortical culture preparation were treated with each compound (0.03-40 uM). Prior to recording baseline activity, each mwMEA plate was placed in the Maestro at 37 C and allowed to sit for 20 min while firing rates stabilized. Baseline activity (40 min) was recorded before the addition of each compound. An additional 40 min of spontaneous activity was recorded in the presence of each compound. Changes in network parameters relative to baseline were assessed following compound treatment.
For `CCn1cc(C(=O)O)c(=O)c2ccc(C)nc21`, the AC50 is 3 nM (active).

Consider `O=C(c1ccc(OCCN2CCCCC2)cc1)c1c(-c2ccc(O)cc2)sc2cc(O)ccc12`, for which the AC50 was 11200 nM (active).

With `CCCCOCCOCCO`, the compound was classed as inactive.

For `CC(=O)c1ccc(C)cc1`, the AC50 is 3 nM (active).

Take `c1ccc(OCCOc2ccccc2)cc1`: the call was inactive.

In the case of `CC(C)CCCC(C)(C)O`, the result was inactive.

Regarding `CCCCN(CCO)CCO`, the outcome was inactive.

Turning to `N[C@@H](CCC(=O)O)C(=O)O`, the result was inactive.

`CCCO[Si](OCCC)(OCCC)OCCC`: the compound was called inactive.

For `CC(C)(CO)CO`, the call was inactive.

Consider `CC/C(=C(\c1ccccc1)c1ccc(OCCN(C)C)cc1)c1ccccc1`, for which the AC50 is 2.79 µM (active) and 4.2 µM (active).

As usually defined, the AC50 is the concentration at which the activity in the assay is half-maximal.
